# Screening results as filed in PubChem BioAssay.
# Most compounds without a hit are left out; they make up all but 19% or so of the library.
# TDP1 cell CPT – growth inhibition of DT40 Tdp1-/-;hTDP1 cells with camptothecin (screen for TDP1 inhibitors) | chicken DT40 Tdp1-/-;hTDP1 cells + 20 nM CPT, ATP luminescence, 48 h | Potency, µM (highest dose often 46.2 µM), for inactives: at the highest dose activity change, negative = growth inhibition, actives largely listed as inhibitors | 420,000 compounds, 12% hits | AID 686979; further: potency means the concentration at half of the fitted maximal effect; nearly all actives have a fitted effect of over 55% in size
#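 Chicken DT40 Tdp1-/- cells stably complemented with human TDP1 were seeded at 400 cells/well in medium containing 20 nM camptothecin, exposed to pin-transferred compounds, and grown at 37 °C for at least 48 hr. Viability was read as ATP luminescence.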
# TDP1 cell noCPT – qHTS for Inhibitors of human tyrosyl-DNA phosphodiesterase 1 (TDP1): qHTS in cells in absence of CPT; 420,000 compounds, 15% hits; DT40 Tdp1-/- hTDP1 cells, no CPT, ATP luminescence, 48 h; Potency, µM (doses to about 46.2 µM), inactives show at the top dose activity change, negative = growth inhibition, hits mostly inhibitors; further: potency means the concentration at half of the fitted maximal effect; nearly all actives have a fitted effect of over 55% in size
#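 Stably hTDP1-transfected Tdp1-null chicken DT40 cells were treated with library compounds minus camptothecin and grown for at least 48 hr at 37 °C, after which cellular ATP was quantified by luminescence.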
# HT1080 IDH1KD tx – HT-1080 IDH1 knockdown cell toxicity (counter line); HT-1080 IDH1 knockdown viability, ATP luminescence, 48 h; Potency, µM (titrated, usually from 46.1 µM), for the others: at the top dose activity, negative = toxicity, actives largely listed as cytotoxic; 360,000 compounds, 2% hits;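 further: potency means the concentration at half of the fitted maximal effect; 0% = DMSO wells and -100% = cell-free medium wells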
#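 Knockdown cells (IDH1KD HT-1080) received compounds 2 h after plating at 750 cells/well and were kept 48 h at 37 °C in 5% FBS RPMI. A CellTiter-Glo luminescence read gave % activity for curve fitting.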
# IL-1B inflam inh – blocks inflammasome-driven IL-1 beta release. THP-1 LPS/ATP IL-1B secretion, AlphaLISA, 16 h; hits give low values. activity change, % at 57.5 µM. 360,000 compounds, 4.7% hits; in the data active means activity change below about -50%; inconclusive means mostly about -30% to -49%
#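 Secreted IL-1B measured by AlphaLISA bead assay after 16 h compound exposure of THP-1 cells; compounds (final up to 57.5 uM) added 1 h before LPS (250 ng/mL) and ATP (1.25 mM) stimulation; lower signal means less secretion.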
# HT1080NT lethal – kills 2HG-producing HT-1080-NT fibrosarcoma cells; AID 686970; Potency, µM (top dose mostly 46.1 µM), for the others: at the highest dose activity, negative = less viability, actives largely listed as cytotoxic; HT-1080-NT fibrosarcoma viability, CellTiter-Glo ATP luminescence, 48 h; 360,000 compounds, 1.6% hits;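 further: NT is the 2HG producing partner of a matched IDH1 knockdown line; potency means the concentration at half of the fitted maximal effect; 0% = DMSO-treated cells and -100% = media-only wells without cells; nearly all actives have a fitted effect of over 55% in size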
#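 Fibrosarcoma NT cells, 750 per well in 5% FBS RPMI, were exposed to compound for 48 hours. Viability: CellTiter-Glo luminescence.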
# The depositor's hits bear a star; i = inactive; u = inconclusive; x = no result given. Unless noted, the call rests on the fitted dose curve; in most records, active means well fitted curve in the direction sought with a large enough effect; inconclusive means small, poorly fitted or top-dose-only effect, or another doubt; inactive means no such curve, though single readings can be large; an effect the other way counts as inactive or inconclusive. Unless noted, on the % scale 0 is the no-effect control and ±100 the full control effect.
SMILES,TDP1 cell CPT,TDP1 cell noCPT,HT1080 IDH1KD tx,IL-1B inflam inh,HT1080NT lethal
Cc1cccc(-n2ncc3c(N4CCC(C)CC4)ncnc32)c1,u,u,1.2%,u,4.3%
O=C(CSc1nc2ccccc2c(=O)n1Cc1ccco1)c1ccc(F)cc1,11.6µM*,23.1µM*,u,0.1,-5.5%
CCc1ccc(C2c3c(oc4ccc(C)cc4c3=O)C(=O)N2c2nc(C)c(C)s2)cc1 (stereo unspecified),-21.5%,-17.4%,x,x,x
Cc1cc(C)cc(NC(=S)N2CCC(NC(=O)c3ccco3)CC2)c1,-14.1%,-26.9%,15.7%,-14.6,21.1%
O=C(CN1C2=NCCN2c2ccccc21)c1ccc2c(c1)OCO2,u,u,u,-81.3*,0.0%
O=c1[nH]c(=O)c2[nH]c(=O)[nH]c2[nH]1,-11.7%,2.2%,x,x,x
O=C(CCCC(=O)N(CC(=O)NC1CCCC1)Cc1ccc2c(c1)OCO2)Nc1ccccn1,-2.0%,3.7%,5.4%,4.1,3.5%
COc1ccc(-c2ccc(C(=O)NCc3ccc(C(F)(F)F)cc3)c3occc23)c(C)c1,18.4µM*,16.4µM*,u,-22.2,u
O=C1ON=C(c2cccc([N+](=O)[O-])c2)/C1=C/c1ccc(O)cc1,11.6µM*,13µM*,u,-99.8*,u
Cc1nc2c(sc3nc(N4CCOCC4)c4c(c32)CC(C)(C)OC4)c(-c2ccc(Cl)cc2)c1C(=O)O,u,u,-21.0%,-1.3,-2.2%
O=C(O)c1cc(-c2ccc3c(c2)OCO3)nc2ccc(Br)cc12,-19.7%,-2.1%,-6.8%,13.9,-21.0%
Clc1ccc2c(-c3ccccc3)nc(-c3cccs3)nc2c1,-9.8%,-10.4%,2.3%,38.7,14.4%
CSc1cccc(NC(=O)C2CCN(C(=O)c3ccccc3C)CC2)c1,18.4µM*,20.6µM*,-1.8%,u,-23.3%
COc1cccc(OCC(O)CN(CCO)Cc2ccccc2)c1 (stereo unspecified),-20.4%,-21.2%,0.2%,21.6,-6.3%
CC1CC(=O)Nc2ccccc2N1C(=O)COc1ccccc1C(N)=O (stereo unspecified),-24.8%,-24.1%,4.2%,17.5,10.5%
O=C(/C=C/c1cccs1)Nc1ccc(N2CCOCC2)c(S(=O)(=O)Nc2ccccc2Cl)c1,u,23.1µM*,-28.9%,u,3.6%
O=C(Oc1ccc2ccccc2c1)C1CCC1,-12.6%,-24.1%,1.6%,27.6,4.4%
COCCn1c(C(C)C)nc2sc3ccccc3c(=O)c2c1=O,-20.5%,-27.0%,-0.3%,20.1,8.8%
O=C(CN1C2=NCCN2c2ccccc21)c1ccc(Br)s1,18.4µM*,u,2.3%,-18.4,-2.4%
CCOc1ccccc1NC(=O)/C(C#N)=C/c1c(C)nn(-c2ccc(F)cc2)c1Cl,13µM*,-19.5%,-6.1%,-9.9,-6.6%
COC(=O)c1cc(NC(=O)CN(c2ccccc2OC)S(=O)(=O)c2ccccc2)ccc1Cl,u,u,-16.1%,-21.5,-24.9%
C=CCNC(=O)COC(=O)C1CCN(S(=O)(=O)c2ccc3c(c2)OCCO3)CC1,0.0%,-3.0%,-5.9%,i,-11.9%
CCOc1cc(OCC)cc(C(=O)N2CCC[C@H]2C(=O)N2CCC[C@H]2C(=O)N[C@H](C)c2ccccc2)c1,-25.3%,-22.6%,6.9%,8.7,12.8%
CCOC(=O)C1CCCN(C(=S)NC(=O)c2cc(Br)ccc2Cl)C1 (stereo unspecified),1.0%,-19.0%,11.7%,27.8,13.5%
CC1CCN(S(=O)(=O)c2ccc(NC(=O)Cc3ccc(S(=O)(=O)N4CCOCC4)s3)cc2)CC1,18.4µM*,23.1µM*,-15.7%,17.1,-26.2%
SMILES,TDP1 cell CPT,TDP1 cell noCPT,HT1080 IDH1KD tx,IL-1B inflam inh,HT1080NT lethal
COc1cc(OC)cc(C(=O)NNC(=O)CCC2CCCC2)c1,-3.5%,-11.7%,1.8%,0.0,0.0%
C=C(C)CSc1nc2sc3c(c2c(=O)n1Cc1ccccc1)CC(C)(CC)OC3 (stereo unspecified),u,11.6µM*,x,x,x
CCOC(=O)N1CCN(c2ncnc3scc(-c4ccc(Cl)cc4)c23)CC1,18.4µM*,u,-9.5%,89.6,u
O=C(NCCc1ccccc1)c1cccc2c(-c3cccnc3)coc12,-17.8%,-24.8%,6.0%,-14.7,u
COc1ccc(C(=O)Nc2ccc(Nc3ccccc3)cc2)cc1[N+](=O)[O-],23.1µM*,20.6µM*,-16.6%,-15.8,-26.1%
CS(=O)(=O)N(CCc1ccccc1)CC(=O)N1CCN(c2ccc(F)cc2)CC1,u,23.1µM*,-7.1%,-12.6,-3.8%
CC1(C)CC(=O)C2=C(C1)N=c1s/c(=C/c3ccc(F)c(F)c3)c(=O)n1C2c1ccc(F)cc1 (stereo unspecified),u,u,-7.0%,-10.7,-0.2%
S=C(NCc1ccco1)Nc1cc(-c2ccccc2)[nH]n1,11.6%,u,-24.3%,x,-11.3%
CC[C@@]1(c2cccc(C)c2)C(=O)N(C(=O)OC)N1C(=O)OC,18.4µM*,18.4µM*,10.6%,-88.3*,9.1%
CC(C)C[C@H](NC(=O)[C@H](CCc1ccccc1)NC(=O)CN1CCOCC1)C(=O)N[C@@H](Cc1ccccc1)C(=O)N[C@@H](CC(C)C)C(=O)[C@@]1(C)CO1,0.0067µM*,0.0042µM*,x,x,x
Cc1c[n+](CC(=O)c2ccccc2)c(C)cn1,28.0%,4.7%,14.5%,10.2,5.8%
O=C(Nc1ccncc1)c1c(Cl)cccc1Cl,9.2µM*,u,-3.0%,-60.8*,u
CC1CC(C)CN(C(=O)C2CCC(CNS(=O)(=O)c3ccccc3)CC2)C1 (stereo unspecified),u,29.1µM*,-1.5%,9.9,-11.0%
c1ccc2c(c1)NC1(CCCCC1)n1c-2nc2ccccc21,-9.8%,-16.5%,u,-0.1,-20.7%
CC(C)CCNC(=O)C(c1ccc(O)cc1)N(Cc1cccs1)C(=O)C1COc2ccccc2O1 (stereo unspecified),23.1µM*,16.4µM*,u,-73.2*,u
CCn1c(C)nc2cc(N)ccc21,3.9%,-1.3%,-0.5%,10.3,-1.3%
COc1ccc(N(CC(=O)NCCSC2CCCCC2)S(=O)(=O)c2ccccc2)cc1OC,u,u,0.0%,-1.7,-0.7%
